This is a sample that favours compounds with a hit; in the whole collection about 14% have one here.
HCV inhibitor: HCV inhibition | Huh7.5.1 HCVcc-Cre infection, luciferase reporter, 44 h | AID 651820 | 3.4% of 340,000 active | Potency, µM (top dose mostly 41.8 µM), inactives show top-dose activity change, negative = inhibition, most hits filed as inhibitors; further: potency means the concentration at half of the fitted maximal effect
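Cells seeded at 1,000/well and cultured 4 h, then compounds added followed by HCVcc-Cre virus (~0.5 moi). After 44 h further culture, luciferase substrate was added, plates held 15 min at room temperature, and luminescence read for 15 sec.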
Pf growth 96h: P. falciparum growth inhibition at 96 hours; 6.9% of 320,000 active; P. falciparum luciferase reporter growth, 96 h; Potency, µM (top dose mostly 28.7 µM), for inactives: at the top dose activity change, negative = inhibition, hits mostly inhibitors; further: potency means the concentration at half of the fitted maximal effect
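Luminescence readout: decreased luciferase signal marks inhibited growth of reporter-expressing P. falciparum in infected red cells (2% hematocrit, 0.05% parasitemia final), exposed to compound two generations (96 h, 37 C, 5% CO2).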
Lassa entry inh: Lassa virus entry inhibition; Potency, µM (highest dose often 37.9 µM), inactives show top-dose activity change, negative = inhibition, hits mostly inhibitors; Lassa virus pseudotype entry inhibition, cell reporter; AID 540256; 1.2% of 300,000 active; calls by dose curve; tested in HEK293 cells; further: potency means the concentration at half of the fitted maximal effect; nearly all actives have a fitted effect of over 50% in size
MARV entry inh: blocks Marburg virus binding to or entry into cells. Marburg virus pseudotyped entry inhibition, cell reporter. Potency, µM (highest dose often 37.8 µM), inactives show top-dose activity change, negative = inhibition, actives largely listed as inhibitors. 1.8% of 300,000 active. AID 540276; calls by dose curve; tested in HEK293 cells; further: potency means the concentration at half of the fitted maximal effect
HCMV inh: human cytomegalovirus inhibition | HFF cells, HCMV-luciferase reporter, 72 h; stronger effect = lower value | activity change, negative = inhibition, % at 57.5 µM | 4.5% of 410,000 active | AID 1259415; in the data active means activity change below about -60%; inconclusive means no clear call, values can overlap the other calls; inactive means above about -39%
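Compounds were evaluated in HFFs infected with an HCMV luciferase reporter virus (MOI 1 PFU/cell). Luciferase in lysates collected 72 h post infection served as the replication measure.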
Pf growth 48h: P. falciparum growth inhibition at 48 hours (one generation). P. falciparum luciferase growth in erythrocytes, 48 h. Potency, µM (highest dose often 28.7 µM), inactives show top-dose activity change, negative = inhibition, most hits filed as inhibitors. 5.9% of 310,000 active. AID 504832; further: potency means the concentration at half of the fitted maximal effect
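Read-out is firefly luciferase luminescence from an integrated reporter in P. falciparum, so falling signal marks reduced parasite growth. Infected erythrocytes were at 2% hematocrit and 0.1% parasitemia (final) in Albumax-supplemented RPMI 1640.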
The depositor's hits bear a star; ? = inconclusive; · = no result shown; [ ] = remark or other dose. Unless noted, the call rests on the fitted dose curve; in most records, active means well fitted inhibition curve with a large enough effect; inconclusive means small, poorly fitted or top-dose-only effect, or another doubt; inactive means no such curve, though single readings can be large or run the other way. On the % scale 0 is the no-effect control and ±100 the full control effect.

SMILES	HCV inhibitor	Pf growth 96h	Lassa entry inh	MARV entry inh	HCMV inh	Pf growth 48h
CCCCN(CC)C(=O)CSc1nc2ccccc2c(=O)n1CC1COc2ccccc2O1 (stereo not given)	10µM*	?	-26%	?	?	1%
COc1cccc(CNC(=O)CSc2ccc(-c3sc(-c4ccccc4)nc3C)nn2)c1	·	·	?	·	9	·
CCC(C)SCC(=O)Nc1ccc(S(=O)(=O)N2CCOCC2)cc1OC (stereo not given)	11µM*	-12%	3%	4%[46.1 µM]	-30	-8%
Cc1cc(C)cc(N2C(=O)CC(Sc3ccccc3C(=O)O)C2=O)c1 (stereo not given)	29%	64%	-10%	?	20	50%
CC(C)(C)OC(=O)NCCCCCNC(=O)c1nc[nH]c1C(=O)N1CCN(C(=O)OC(C)(C)C)CC1	17%	?	·	·	3	?
COc1cccc2c1cc1c(=O)n(CC(=O)NC3CC3)nc(C)n12	·	·	·	2%[46.1 µM]	-15	·
CCOC(=O)c1ccc(NC(=O)CSc2nnc(-c3cccs3)n2C)cc1	0%	3.3µM*	-2%	1%	-24	?
COc1ccc(-c2ccc3c(c2)CN(c2cccc(Cl)c2)Cc2cnnn2-3)cc1	·	·	·	·	-102*	·
CC1(C(=O)NCc2ccccc2)CN(S(C)(=O)=O)CC(=O)N1CCCN1CCOCC1 (stereo not given)	·	·	·	·	151	·
O=C(Nc1ccc(F)c(Cl)c1)c1cc(C2CCCCN2C(=O)c2ccccc2)on1 (stereo not given)	·	·	·	·	1	·
CCCN1CCN(CCCNC(=O)c2cnn(-c3ccc(F)cc3)c2-n2cccc2)CC1	·	·	-3%[46.1 µM]	·	-10	·
COc1ccc(CNC(=O)Cn2ncn3nc(-c4cccs4)cc3c2=O)cc1	·	·	4%[46.1 µM]	9%[46.1 µM]	-17	·
O=C(c1ccc(CS(=O)(=O)c2ccccc2)o1)N1CCOCC1	3%	12µM*	·	·	-12	·
COc1ccc(-c2cc(C(=O)N3CCN(c4cccc(C)c4C)CC3)c3ccccc3n2)cc1OC	?	10µM*	?	?	·	9.3µM*
CCOC(=O)C(NC(=O)c1cccc(Cl)c1)(OCc1ccccc1)C(F)(F)F (stereo not given)	-12%	?	?	?	-62*	?
CCN(CC)c1ccc(NC(=O)CN(C)S(=O)(=O)c2cccc3nsnc23)c(C)c1	·	·	3%[46.1 µM]	?	-67*	·
CCC(C)C1NC(=S)N(C2CCCCC2)C1=O (stereo not given)	4%	?	7%	22%	-9	?
O=C(c1ccc2c(c1)N(Cc1ccccc1)C(=O)c1ccccc1S2(=O)=O)N1CCOCC1	·	·	1%[46.1 µM]	-27%[46.1 µM]	4	·
Oc1cc[c]([Hg][Cl])cc1	·	1.5µM*	·	·	·	1.9µM*
Cc1nc2c(sc3nc(N4CCOCC4)c4c(c32)CC(C)(C)OC4)c(-c2ccc(Cl)cc2)c1C(=O)O	13µM*	9.3µM*	·	·	-26	13µM*
Cc1cc2c(c(=O)n1Cc1ccccc1)C1O[C@](c3ccsc3)(Cc3ccccc31)O2	·	?	·	·	·	1.2µM*
CCOC(=O)C(C)Sc1nnc(Cc2cc(=O)[nH]c(=O)[nH]2)n1-c1ccc(OCC)cc1 (stereo not given)	13%	9.3µM*	·	2%	-5	·
C=CCNC(=S)NC(=O)c1csc([N+](=O)[O-])c1	6%	?	10%	17%	-28	9%
CCOc1ccc(-c2nnc3sc(COc4ccc(C)cc4)nn23)cc1	16%	0%	8.2µM*	7%[46.1 µM]	3	21%
COC(=O)CCCC1=CC2=C(c3ccccc3)C(=O)C(C)(OC(=O)C3CCCC3)C(=O)C2=CN1CCCCO (stereo not given)	18%	?	·	?	13	?
COc1cc(S(=O)(=O)NC(Cc2c[nH]c3ccccc23)C(=O)O)ccc1NC(C)=O (stereo not given)	15%	30%	15%	4%[46.1 µM]	-34	32%
CC(=O)c1cc(C(C)=O)c(C)nc1C	20%	1.9µM*	-4%	7%[46.1 µM]	5	5%
CCOc1ccc(CN(C)C(=O)c2ccc(S(=O)(=O)N(C)c3ccccc3OC)cc2)cc1	11µM*	?	·	·	?	13µM*
CCc1ccc2[nH]c3nc(SCCN4CCOCC4)nnc3c2c1	?	9.3µM*	·	·	-91*	-27%

Screening results from PubChem.
